In the supplement of paper PMC8728848:
Many of the other results were omitted from the sample, so the strongest signals are more common in it than they were.

Tests used:
Assay in all cases: glycan array binding signal (z-score within array); higher = stronger binding
Conditions in all cases: glycan notation: IUPAC condensed, linker removed
[1] = molecular target: Fuc(a1-2)Gal(b1-4)GlcNAc(b1-3)Gal(b1-4)GlcNAc(b1-2)Man(a1-3)[Fuc(a1-2)Gal(b1-4)GlcNAc(b1-3)Gal(b1-4)GlcNAc(b1-2)Man(a1-6)]Man(b1-4)GlcNAc(b1-4)GlcNAc
Summary of the method: (§1)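 Arrays were curated from the Consortium for Functional Glycomics database, 3228 in total, and kept only where the protein sequence was available. Binding is expressed as a within-array Z-score. This score was averaged across arrays of the same protein sequence at different concentrations or buffers and across linkers, and negative values can be read as non-binding.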

[2] = molecular target: Fuc(a1-2)[Gal(a1-3)]Gal(b1-4)GlcNAc
Summary of the method: as §1

[3] = molecular target: Fuc(a1-2)[Gal(a1-3)]Gal(b1-4)GlcNAc(b1-2)Man
Summary of the method: as §1

[4] = molecular target: Fuc(a1-2)[Gal(a1-3)]Gal(b1-4)GlcNAc(b1-6)GalNAc
Summary of the method: as §1

[5] = molecular target: Fuc(a1-2)[Gal(a1-3)]Gal(b1-4)[Fuc(a1-3)]GlcNAc(b1-3)GalNAc
Summary of the method: as §1

[6] = molecular target: Fuc(a1-2)[GalNAc(a1-3)]Gal(b1-4)GlcNAc(b1-2)Man(a1-3)[Fuc(a1-2)[GalNAc(a1-3)]Gal(b1-4)GlcNAc(b1-2)Man(a1-6)]Man(b1-4)GlcNAc(b1-4)[Fuc(a1-6)]GlcNAc
Summary of the method: as §1

[7] = molecular target: Fuc(a1-3)[Gal(b1-4)]GlcNAc(b1-3)Gal(b1-4)[Fuc(a1-3)]GlcNAc(b1-3)Gal(b1-4)[Fuc(a1-3)]GlcNAc
Summary of the method: as §1

[8] = molecular target: Fuc(a1-3)[Gal(b1-4)]GlcNAc6S
Summary of the method: as §1

[9] = molecular target: Fuc(a1-3)[Gal3S(b1-4)]GlcNAc6S
Summary of the method: as §1

[10] = molecular target: Fuc(a1-4)GlcNAc
Summary of the method: as §1

[11] = molecular target: Gal(a1-3)Gal
Summary of the method: as §1

[12] = molecular target: Gal(b1-3)GalNAc
Summary of the method: as §1

[13] = molecular target: Gal(b1-3)GlcNAc(b1-2)Man(a1-3)[Gal(b1-3)GlcNAc(b1-2)Man(a1-6)]Man(b1-4)GlcNAc(b1-4)GlcNAc
Summary of the method: as §1

[14] = molecular target: Gal(b1-3)GlcNAc(b1-3)Gal(b1-4)GlcNAc(b1-3)Gal(b1-4)GlcNAc(b1-2)[Gal(b1-3)GlcNAc(b1-3)Gal(b1-4)GlcNAc(b1-3)Gal(b1-4)GlcNAc(b1-6)]Man(a1-6)[Gal(b1-3)GlcNAc(b1-3)Gal(b1-4)GlcNAc(b1-3)Gal(b1-4)GlcNAc(b1-2)Man(a1-3)]Man(b1-4)GlcNAc(b1-4)[Fuc(a1-6)]GlcNAc
Summary of the method: as §1

[15] = molecular target: Gal(b1-3)[Fuc(a1-4)]GlcNAc(b1-2)Man
Summary of the method: as §1

[16] = molecular target: Gal(b1-3)[Fuc(a1-4)]GlcNAc(b1-3)Gal(b1-3)[Fuc(a1-4)]GlcNAc
Summary of the method: as §1

[17] = molecular target: Gal(b1-4)Gal
Summary of the method: as §1

[18] = molecular target: Gal(b1-4)GlcNAc(b1-2)[Gal(b1-4)GlcNAc(b1-6)]Man(a1-6)[GlcNAc(b1-4)][Gal(b1-4)GlcNAc(b1-2)[Gal(b1-4)GlcNAc(b1-4)]Man(a1-3)]Man(b1-4)GlcNAc(b1-4)[Fuc(a1-6)]GlcNAc
Summary of the method: as §1

[19] = molecular target: Gal(b1-4)GlcNAc(b1-3)Gal(b1-4)GlcNAc(b1-2)[Gal(b1-4)GlcNAc(b1-3)Gal(b1-4)GlcNAc(b1-6)]Man(a1-6)[Gal(b1-4)GlcNAc(b1-3)Gal(b1-4)GlcNAc(b1-2)Man(a1-3)]Man(b1-4)GlcNAc(b1-4)GlcNAc
Summary of the method: as §1

[20] = molecular target: Gal(b1-4)GlcNAc(b1-3)Gal(b1-4)GlcNAc(b1-3)GalNAc
Summary of the method: as §1

[21] = molecular target: Gal(b1-4)GlcNAc(b1-3)Gal(b1-4)GlcNAc(b1-3)[Gal(b1-4)GlcNAc(b1-3)Gal(b1-4)GlcNAc(b1-6)]GalNAc
Summary of the method: as §1

[22] = molecular target: Gal(b1-4)GlcNAc(b1-3)Gal(b1-4)[Fuc(a1-3)]GlcNAc(b1-3)Gal(b1-4)[Fuc(a1-3)]GlcNAc
Summary of the method: as §1

[23] = molecular target: Gal(b1-4)GlcNAc(b1-3)[Gal(b1-4)GlcNAc(b1-6)]Gal(b1-4)GlcNAc
Summary of the method: as §1

[24] = molecular target: Gal(b1-4)GlcNAc(b1-3)[GlcNAc(b1-6)]Gal(b1-4)GlcNAc
Summary of the method: as §1

[25] = molecular target: Gal3S(b1-4)Glc6S
Summary of the method: as §1

[26] = molecular target: GalNAc(b1-4)GlcNAc(b1-2)Man
Summary of the method: as §1

[27] = molecular target: GalNAc(b1-4)GlcNAc6S
Summary of the method: as §1

[28] = molecular target: GlcA(b1-3)GlcNAc
Summary of the method: as §1

[29] = molecular target: GlcNAc(a1-3)Gal(b1-4)GlcNAc
Summary of the method: as §1

[30] = molecular target: GlcNAc(b1-2)[GlcNAc(b1-6)]Man(a1-6)[GlcNAc(b1-4)][GlcNAc(b1-2)Man(a1-3)]Man(b1-4)GlcNAc(b1-4)GlcNAc
Summary of the method: as §1

[31] = molecular target: GlcNAc(b1-3)Man
Summary of the method: as §1

[32] = molecular target: Kdn(a2-3)Gal(b1-3)GlcNAc
Summary of the method: as §1

[33] = molecular target: Man(a1-2)Man(a1-2)Man(a1-3)Man
Summary of the method: as §1

[34] = molecular target: Man(a1-2)Man(a1-6)[Man(a1-3)]Man(a1-6)[Man(a1-2)Man(a1-2)Man(a1-3)]Man
Summary of the method: as §1

[35] = molecular target: Man(a1-3)[Man(a1-6)]Man
Summary of the method: as §1

[36] = molecular target: Man(a1-3)[Man(a1-6)]Man(b1-4)GlcNAc(b1-4)GlcNAc
Summary of the method: as §1

[37] = molecular target: Man(b1-4)GlcNAc
Summary of the method: as §1

[38] = molecular target: Neu5Ac(a2-3)Gal(b1-3)GalNAc6S
Summary of the method: as §1

[39] = molecular target: Neu5Ac(a2-3)Gal(b1-3)GlcNAc
Summary of the method: as §1

[40] = molecular target: Neu5Ac(a2-3)Gal(b1-4)Glc
Summary of the method: as §1

[41] = molecular target: Neu5Ac(a2-3)Gal(b1-4)GlcNAc(b1-2)Man
Summary of the method: as §1

[42] = molecular target: Neu5Ac(a2-3)Gal(b1-4)GlcNAc(b1-3)Gal(b1-4)GlcNAc(b1-3)[Neu5Ac(a2-3)Gal(b1-4)GlcNAc(b1-3)Gal(b1-4)GlcNAc(b1-6)]GalNAc
Summary of the method: as §1

[43] = molecular target: Neu5Ac(a2-3)Gal(b1-4)GlcNAc(b1-6)[Gal(b1-3)]GalNAc
Summary of the method: as §1

[44] = molecular target: Neu5Ac(a2-3)Gal(b1-4)[Fuc(a1-3)]GlcNAc(b1-2)Man
Summary of the method: as §1

[45] = molecular target: Neu5Ac(a2-3)Gal(b1-4)[Fuc(a1-3)]GlcNAc(b1-6)[Neu5Ac(a2-3)Gal(b1-3)]GalNAc
Summary of the method: as §1

[46] = molecular target: Neu5Ac(a2-3)GalNAc(b1-4)GlcNAc
Summary of the method: as §1

[47] = molecular target: Neu5Ac(a2-3)[Neu5Ac(a2-6)]GalNAc
Summary of the method: as §1

[48] = molecular target: Neu5Ac(a2-6)GlcNAc(b1-4)GlcNAc
Summary of the method: as §1

[49] = molecular target: Neu5Ac(a2-8)Neu5Ac
Summary of the method: as §1

[50] = molecular target: Neu5Ac9Ac(a2-3)Gal(b1-4)GlcNAc
Summary of the method: as §1

[51] = molecular target: Neu5Gc(a2-8)Neu5Gc(a2-3)Gal(b1-4)GlcNAc
Summary of the method: as §1

B1: Mermaid3 (Stilbonema majum) (protein)
chain: MGSSHHHHHHSSGLVPRGSHMAASGWLRSPQGTVVKLYRRSLSWSKADEFCKDVDGRLVVDRTADMHLFLIKNVLKEKKSRVWVGLRRTASHSRTWIWSDGTRQNEGDLDANLWLRDEPNDAAGEEECALFMYSPWEKAWGLNDYLCRGGCRNYQFICEKWIR
glycan array binding signal (z-score) [1]: 0.368
glycan array binding signal (z-score) [2]: -0.174
glycan array binding signal (z-score) [3]: -0.175
glycan array binding signal (z-score) [4]: -0.383
glycan array binding signal (z-score) [5]: -0.592
glycan array binding signal (z-score) [6]: 0.166
glycan array binding signal (z-score) [7]: -0.463
glycan array binding signal (z-score) [8]: 3.67
glycan array binding signal (z-score) [9]: -0.521
glycan array binding signal (z-score) [10]: 1.39
glycan array binding signal (z-score) [11]: -0.579
glycan array binding signal (z-score) [12]: 0.892
glycan array binding signal (z-score) [13]: -0.627
glycan array binding signal (z-score) [14]: 5.6
glycan array binding signal (z-score) [15]: 0.676
glycan array binding signal (z-score) [16]: -0.634
glycan array binding signal (z-score) [17]: 6.72
glycan array binding signal (z-score) [18]: -0.562
glycan array binding signal (z-score) [19]: 3.51
glycan array binding signal (z-score) [20]: -0.185
glycan array binding signal (z-score) [21]: -0.118
glycan array binding signal (z-score) [22]: -0.554
glycan array binding signal (z-score) [23]: -0.074
glycan array binding signal (z-score) [24]: 4.93
glycan array binding signal (z-score) [25]: -0.077
glycan array binding signal (z-score) [26]: -0.708
glycan array binding signal (z-score) [27]: 3.6
glycan array binding signal (z-score) [28]: 1.68
glycan array binding signal (z-score) [29]: 1.05
glycan array binding signal (z-score) [30]: -0.397
glycan array binding signal (z-score) [31]: 5.11
glycan array binding signal (z-score) [32]: -0.708
glycan array binding signal (z-score) [33]: -0.704
glycan array binding signal (z-score) [34]: -0.681
glycan array binding signal (z-score) [35]: 0.678
glycan array binding signal (z-score) [36]: -0.62
glycan array binding signal (z-score) [37]: 4.76
glycan array binding signal (z-score) [38]: -0.112
glycan array binding signal (z-score) [39]: -0.277
glycan array binding signal (z-score) [40]: 0.506
glycan array binding signal (z-score) [41]: 4.26
glycan array binding signal (z-score) [42]: -0.289
glycan array binding signal (z-score) [43]: 4.77
glycan array binding signal (z-score) [44]: -0.553
glycan array binding signal (z-score) [45]: -0.153
glycan array binding signal (z-score) [46]: 0.426
glycan array binding signal (z-score) [47]: 4.44
glycan array binding signal (z-score) [48]: -0.709
glycan array binding signal (z-score) [49]: -0.57
glycan array binding signal (z-score) [50]: -0.2
glycan array binding signal (z-score) [51]: -0.787
